Laboratory results: PubChem BioAssay (NCI)
Compounds without any hit were thinned out: in the full panel of roughly 83,000, 20% have a hit.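 Note: values are percent growth. 100 is the growth of untreated cells, values between 100 and 0 indicate rising inhibition; between -100 and 0 indicates cell death.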 A number with no mark means an inactive call. Activity calls are given as the source filed them. The calls were made as follows: active = growth percent below 10; inactive = the rest.

Experiments:
Assay in all cases: NCI-60 one-dose screen, 48 h (100 = growth as untreated, 0 = no growth, -100 = all killed)
Conditions in all cases: 10 µM unless noted
SK-MEL-2 melanoma = tested on: SK-MEL-2 melanoma
EKVX NSCLC = tested on: EKVX NSCLC
SN12C renal = tested on: SN12C renal
UO-31 renal = tested on: UO-31 renal
TK-10 renal = tested on: TK-10 renal
ACHN renal = tested on: ACHN renal
CAKI-1 renal = tested on: CAKI-1 renal
A498 renal = tested on: A498 renal
CCRF-CEM leukemia = tested on: CCRF-CEM leukemia
MOLT-4 leukemia = tested on: MOLT-4 leukemia

Row | Structure (SMILES) | growth (SK-MEL-2 melanoma) | growth (EKVX NSCLC) | growth (SN12C renal) | growth (UO-31 renal) | growth (TK-10 renal) | growth (ACHN renal) | growth (CAKI-1 renal) | growth (A498 renal) | growth (CCRF-CEM leukemia) | growth (MOLT-4 leukemia)
1 | CSc1nn2c(-c3ccc4ccccc4c3)ccnc2c1C#N | -7.77% (active) | 33.5% | 23.4% | 16.7% | -2.29% (active) | 16% | 22.4% | 21.9% | 41% | 28.5%
2 | C[C@@H]1O[C@@H](O[C@@H]2C[C@H](c3ccc4c(c3O)C(=O)C3=C(C4=O)[C@@]4(O)C(=O)C[C@](C)(O)C[C@@]4(O)C=C3)O[C@H](C)[C@H]2O)CC[C@@H]1O[C@H]1C[C@@H](O)[C@H](O)[C@@H](C)O1 | 110% | 98% | 98.4% | 82.8% | 97.4% | 90.8% | 93.3% | 108% | 90.5% | 86.6%
3 | C=C1C(=O)O[C@H]2[C@H]1CC/C(COC(=O)CSCSCC(=O)OC/C1=C/CC[C@@]3(C)O[C@H]3[C@H]3OC(=O)C(=C)[C@@H]3CC1)=C\CC[C@@]1(C)O[C@@H]21 | 59% | 15.9% | 5.07% (active) | -0.857% (active) | 15.3% | 7.98% (active) | 15.9% | 83.6% | -35% (active) | -15.3% (active)
4 | CCCCCCCCCCCCCOC(=O)c1c(C)[nH]c(/C=C2\N=C(c3ccc[nH]3)C=C2OC)c1C | -42.1% (active) | 52.3% | 40.7% | -54.4% (active) | 34.4% | 8.11% (active) | -7.49% (active) | 10.3% | 17.8% | 22.8%
5 | O=C(/C=C/c1ccccc1)c1ccc(Nc2nc(Nc3ccc(F)cc3)nc(Nc3ccc(Cl)cc3)n2)cc1 | 92% | 79.2% | 99.6% | 82% | 106% | 93.1% | 87.4% | 94.5% | 26.3% | 83.6%
6 | O=C(CCSc1nnc2n(Cc3ccccc3)c(=O)c3c4c(sc3n12)CCCC4)N1CCN(c2ccccc2)CC1 | 99.1% | 91.8% | 94.8% | 94.5% | 101% | 93.2% | 92.8% | 106% | 127% | 111%
7 | CCCCCCCCCCCCCCCCCCOc1ccccc1CC(=O)NCC[N+]1(C)CCCCC1 | 64.5% | 89.1% | 33% | 76.2% | 42.1% | 93.6% | 79.3% | 66% | 17.1% | 9.62% (active)
8 | C#CC#CC#CC#CC#CC#CC#CC#CC[C@@H]1OC[C@@H](COC(=O)O[C@@H](C(=O)O[C@H]2C[C@@]3(O)[C@@H](OC(=O)c4ccccc4)[C@@H]4[C@]5(OC(C)=O)CO[C@@H]5C[C@H](O)[C@@]4(C)C(=O)[C@H](OC(C)=O)C(=C2C)C3(C)C)[C@@H](NC(=O)c2ccccc2)c2ccccc2)O1 | 105% | 35.2% | 21.4% | 35.2% | 123% | 26.5% | 81.3% | 52.9% | 6.05% (active) | 9.3% (active)
9 | O=c1c2ccccc2c(=O)c2c1sc1c(=O)c3ccc(O)cc3c(=O)c12 | -60.2% (active) | -57.7% (active) | -88.2% (active) | -52% (active) | -95.4% (active) | -77.3% (active) | -68.5% (active) | -98.3% (active) | -23.3% (active) | -40.1% (active)
10 | CCCCNC(=O)Oc1ccc(/C(=C(/C)Cc2ccc(OC)cc2)c2ccc(OCCN3CCCCC3)cc2)cc1 | 113% | 76.3% | 73.9% | 51% | 84.4% | 91.3% | 83.6% | 96.3% | 42.8% | 33.6%
11 | O=C(/C=C/C12c3ccccc3C(c3ccccc31)C1C(=O)NC(=O)C12)c1ccc(Br)cc1 (stereo not given) | 52.2% | 60.2% | 46.2% | 41.4% | 61.2% | 66.2% | 56.4% | 60.2% | -3.91% (active) | 3.02% (active)
12 | O=C(CSc1nc(-c2ccccc2)cc(=O)[nH]1)Nc1nc(-c2ccccc2)cs1 | 96.9% | 75.7% | 102% | 65.2% | 106% | 95.2% | 75.1% | 114% | 96.2% | -17.6% (active)
13 | N[C@H]1CCC[C@@H]1NCCCCN1C(=O)c2cccc3cc([N+](=O)[O-])cc(c23)C1=O | 84.2% | 73.2% | 29.7% | 66% | 44.5% | 22.4% | 94.3% | 62.6% | 2.24% (active) | 0.264% (active)
14 | Cc1cn(-c2cc(NC(=O)c3cncc(C#Cc4c(N)ncc5ccc(F)cc45)c3)cc(C(F)(F)F)c2)cn1 | 11.4% | 73.4% | 54.5% | 27.4% | 84.3% | 60.6% | 72.1% | 84% | 39.6% | 35.6%
15 | Cc1ccc(CNc2ccc3nc(CCC(C)C)[nH]c3c2)cc1 | 107% | 96% | 85.9% | 68.6% | 113% | 99.3% | 89.1% | 97.1% | 93.7% | 81.4%
16 | C#CCn1cnc2cnc(Nc3cccc(NC(=O)C=C)c3)nc21 | 61.1% [6.25 µM] | 89.2% [6.25 µM] | 90.5% [6.25 µM] | 37.5% [6.25 µM] | 79.9% [6.25 µM] | 75.3% [6.25 µM] | 83.4% [6.25 µM] | 72% [6.25 µM] | 1.84% [6.25 µM] (active) | 8.28% [6.25 µM] (active)
17 | CCOc1ccc(-n2nc(C(=O)NCc3ccccc3OC)nc2-c2cc(OC)c(OC)c(OC)c2)cc1 | 41.5% | 41.3% | 39.7% | -2.66% (active) | 46.5% | 19.6% | 25.9% | 30% | 39.7% | 0.381% (active)
18 | FC(F)(F)c1ccc(Cn2cc(CSc3nc4ccccc4s3)nn2)cc1 | 95.6% | 99.5% | 99.9% | 78.7% | 97.6% | 101% | 84.3% | 86% | 91% | 98.1%
19 | O=C(Nc1ncc(Cc2cc(C(F)(F)F)ccc2Cl)s1)c1cccs1 | 45% | 57.3% | 70.9% | 58.9% | 71.7% | 67.2% | 41.7% | 62.2% | 45.4% | 29.4%
20 | Cc1c(Cl)cccc1C(=O)Nc1nc2c(s1)CN(C(=O)c1ccc(C(F)(F)F)cc1)CC2 | 49.9% | 49.5% | 30% | 44.4% | 64.5% | 25.3% | 22.7% | -20.1% (active) | 16.5% | 21.8%
21 | Cc1ccc(-c2nc(-c3cn(C)c4ncccc34)cs2)cc1 | -14.6% [100 µM] (active) | -13.5% [100 µM] (active) | -13.1% [100 µM] (active) | 14.8% [100 µM] | -60% [100 µM] (active) | 6.72% [100 µM] (active) | -22.9% [100 µM] (active) | -3.41% [100 µM] (active) | -4.89% [100 µM] (active) | 17.3% [100 µM]
22 | CN1CCN(C(=S)SCCCCOc2cc(=O)oc3ccccc23)CC1 | 73.9% | 88.1% | 88.5% | 72.3% | 93.3% | 92.9% | 93.7% | 74.7% | 72.5% | 73.2%
23 | Cc1nc2ccccc2c(/C=C/c2ccccc2)c1C(=O)/C=C/c1ccccc1 | 27% | 45.9% | 23.4% | 35.8% | 31% | 17.4% | 34.7% | 74% | 6.85% (active) | 10.8%
24 | CC1(C)C(N)=Nc2cc(OCCCN3Cc4ccccc4C3)c(OCC3CC3)cc21 | 108% | 77.6% | 84.5% | 58.6% | 81.3% | 96.6% | 52.5% | 92% | 19.1% | 36.1%
25 | Cc1nnc(-c2ccc3c(c2)nc(/C=C/c2ccccc2)n3C2CCCCC2)o1 | 82% | 86.8% | 90.1% | 58.2% | 104% | 54.7% | 112% | 97.8% | 53.8% | 43.4%
26 | CC1(C)CC[C@]2(CO)CC[C@]3(C)[C@H](CC[C@@H]4[C@@]5(C)CCCNC(C)(C)[C@@H]5CC[C@]43C)[C@H]2[C@H]1O | 102% | 95.2% | 86.2% | 72.6% | 86.5% | 101% | 95.3% | 93.4% | 61.2% | 54.1%
